A number with no mark means an inactive call. Results filed as inconclusive are left out. Entries that show only a call come without a potency. Calls of active or inactive are those of the source. Calls come from the whole dose curve; as a rule, active = well fitted curve in the direction sought with a large enough effect in the repeat runs; inconclusive = weak or mixed curves; inactive = no such curve, though single readings can be large; an effect the other way counts as inactive or inconclusive.
Assays:
[1] = Human pregnane X receptor (PXR) small molecule agonists, qHTS cell viability counter screen (AID 1346977); note: nearly all actives have a fitted effect of over 50% in size; note: potency is the fitted concentration of half-maximal effect
Summary of the method: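 Fluorescence read-out (CellTiter-Fluor) of viability in PXR-Luc HepG2 cells, multiplexed with the luciferase agonist read. Compounds in DMSO added after 5hr plating; 24hr total exposure at 37C, 5% CO2.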

[2] = Caspase-3/7 induction in HepG2 cells by small molecules, qHTS assay (AID 1346978); note: nearly all actives have a fitted effect of over 15% in size
Summary of the method: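 Wild-type HepG2 cells (2,000/well) were settled 5 h at 37 C, 5% CO2, then exposed to compounds in DMSO for 17 h. Caspase-3/7 activity was read by luminescence 30 min after adding Caspase-Glo 3/7 reagent at room temperature.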

[3] = Caspase-3/7 induction in CHO-K1 cells by small molecules, qHTS assay (AID 1346980); note: nearly all actives have a fitted effect of over 15% in size
Summary of the method: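 Wild-type cells were seeded at 1,500 per well and settled 5 hr at 37 C, 5% CO2, then exposed to DMSO-dissolved compounds for 17 hr. Caspase-Glo 3/7 reagent was added, and luminescence was read after 30min at room temperature.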

[4] = Caspase-3/7 induction in HepG2 cells by small molecules, qHTS cell viability counter screen (AID 1346981); note: nearly all actives have a fitted effect of over 30% in size; note: potency is the fitted concentration of half-maximal effect
Summary of the method: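 Cell viability is measured as a cytotoxicity counter screen alongside the Caspase-Glo 3/7 readout in identical wells. Wild-type HepG2 cells are treated with test compounds for 16 hr at 37 C before CellTiter-Fluor addition and a 1-hr incubation.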

[5] = molecular target: Nuclear receptor subfamily 1 group I member 2 (Homo sapiens) (UniProt O75469); assay: Human pregnane X receptor (PXR) small molecule agonists, qHTS assay (AID 1346982); note: nearly all actives have a fitted effect of over 35% in size; note: potency is the fitted concentration of half-maximal effect
Sequence of Nuclear receptor subfamily 1 group I member 2 (Homo sapiens) (O75469 whole entry, looked up): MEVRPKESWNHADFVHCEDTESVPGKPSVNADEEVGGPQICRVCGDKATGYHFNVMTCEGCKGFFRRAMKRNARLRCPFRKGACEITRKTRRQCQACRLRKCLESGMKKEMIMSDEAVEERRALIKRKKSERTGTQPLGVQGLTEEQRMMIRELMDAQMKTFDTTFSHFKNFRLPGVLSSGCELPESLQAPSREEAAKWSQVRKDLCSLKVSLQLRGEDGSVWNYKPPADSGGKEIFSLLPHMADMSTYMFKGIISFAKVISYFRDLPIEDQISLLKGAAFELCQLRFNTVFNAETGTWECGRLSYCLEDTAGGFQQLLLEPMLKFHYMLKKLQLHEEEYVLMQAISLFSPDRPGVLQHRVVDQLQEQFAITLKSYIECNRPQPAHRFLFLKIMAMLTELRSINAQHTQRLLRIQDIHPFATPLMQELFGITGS
Summary of the method: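 Cells: HepG2 stably carrying PXR-Luc. Medium held 5% charcoal-stripped FBS. Compounds in DMSO added after 5 hr plating, incubated 24 hr, then luminescence quantified with ONE-Glo.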

[6] = molecular target: Cytochrome P450 2D6 (Homo sapiens) (UniProt P10635); assay: Cytochrome P450 Family 2 Subfamily D Member 6 (CYP2D6) small molecule antagonists: luciferase reporter qHTS assay (AID 1671196); note: nearly all actives have a fitted effect of over 50% in size; note: potency is the fitted concentration of half-maximal effect
Sequence of Cytochrome P450 2D6 (Homo sapiens) (P10635 whole entry, looked up): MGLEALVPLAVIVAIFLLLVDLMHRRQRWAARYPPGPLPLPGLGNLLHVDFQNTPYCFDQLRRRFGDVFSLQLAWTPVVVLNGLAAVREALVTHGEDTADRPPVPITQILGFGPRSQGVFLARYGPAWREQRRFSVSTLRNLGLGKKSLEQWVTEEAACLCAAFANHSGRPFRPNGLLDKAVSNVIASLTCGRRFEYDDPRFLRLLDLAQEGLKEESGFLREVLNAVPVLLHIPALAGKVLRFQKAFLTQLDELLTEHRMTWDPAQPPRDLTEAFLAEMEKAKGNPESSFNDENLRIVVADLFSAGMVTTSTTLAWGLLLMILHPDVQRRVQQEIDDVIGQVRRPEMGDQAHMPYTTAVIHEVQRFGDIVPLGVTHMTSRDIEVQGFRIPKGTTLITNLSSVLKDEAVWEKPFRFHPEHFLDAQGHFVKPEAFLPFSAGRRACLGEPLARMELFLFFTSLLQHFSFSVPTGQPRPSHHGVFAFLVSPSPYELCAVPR
Summary of the method: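 Enzyme and proluciferin substrate were first combined with test chemical for 10 min at room temperature. Adding NADPH regeneration solution started a 1 h reaction, stopped with luciferin detection reagent and read by luminescence 20 min later.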

[7] = molecular target: Nuclear receptor subfamily 1 group I member 2 (Rattus norvegicus) (UniProt Q9R1A7); assay: Rat pregnane X receptor (rPXR) activation by small molecules, qHTS assay (AID 1346983); settings: rPXR luciferase reporter cells, One-Glo luminescence, 24 h; max activation: hits give high values; note: nearly all actives have a fitted effect of over 20% in size
Sequence of Nuclear receptor subfamily 1 group I member 2 (Rattus norvegicus) (Q9R1A7 whole entry, looked up): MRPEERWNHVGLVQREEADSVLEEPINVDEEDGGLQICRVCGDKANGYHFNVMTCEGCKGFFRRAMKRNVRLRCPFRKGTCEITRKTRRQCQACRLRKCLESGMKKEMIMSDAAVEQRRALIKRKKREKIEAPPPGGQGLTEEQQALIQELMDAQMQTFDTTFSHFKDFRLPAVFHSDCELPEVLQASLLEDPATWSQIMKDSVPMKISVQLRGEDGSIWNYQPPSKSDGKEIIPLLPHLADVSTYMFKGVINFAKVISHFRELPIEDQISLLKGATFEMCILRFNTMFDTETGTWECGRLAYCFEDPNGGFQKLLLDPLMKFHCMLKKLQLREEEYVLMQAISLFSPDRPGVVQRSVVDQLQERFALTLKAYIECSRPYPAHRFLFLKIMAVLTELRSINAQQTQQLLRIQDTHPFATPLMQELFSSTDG
Summary of the method: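 Cell-based rPXR luciferase reporter assay, 2,000 cells per well, rested 5hr at 37 C before compound addition in DMSO, then 24 hr at 37 C. One-Glo reagent was added and luminescence read after 30 min at room temperature.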

[8] = molecular target: Nuclear receptor subfamily 1 group I member 2 (Homo sapiens) (UniProt O75469); assay: CYP3A4 induction through human pregnane X receptor (PXR) by small molecules, qHTS assay (AID 1346984); note: nearly all actives have a fitted effect of over 40% in size
Summary of the method: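 Quantitative HTS in DPX-2 cells, i.e. HepG2 transfected with PXR response element and CYP3A4-promoter luciferase. Compounds in DMSO incubated 24hr at 37C; then P450-Glo CYP3A4 substrate, 3uM final, 3hr; One-Glo luminescence.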

[9] = molecular target: Nuclear receptor subfamily 1 group I member 2 (Homo sapiens) (UniProt O75469); assay: Human pregnane X receptor (PXR) activation by small molecules, qHTS assay (AID 1346985); note: nearly all actives have a fitted effect of over 40% in size
Summary of the method: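 DPX-2 cells (HepG2 co-transfected with a PXR response element and a CYP3A4-promoter luciferase construct) were seeded at 2,000 per well, rested 5 hr at 37C, then exposed to DMSO-dissolved compounds for 24 hr. Activation was read as luciferase luminescence.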

CC[N+](C)(CC)CCOC(=O)C(O)(c1ccccc1)C1CCCCC1 (stereo unspecified)
Potency [1]: inactive
Potency [2]: inactive
Potency [3]: inactive
Potency [4]: inactive
Potency [5]: inactive
Potency [6]: 0.776 µM (active)

O=[N+]([O-])c1ccc(NCCO)c(OCCO)c1
Potency [1]: 48.6 µM (active)
Potency [2]: inactive
Potency [3]: inactive
Potency [4]: 27.3 µM (active)
Potency [5]: inactive
Potency [6]: inactive

COc1ccc(C)cc1[N+](=O)[O-]
Potency [1]: inactive
Potency [2]: inactive
Potency [3]: inactive
Potency [4]: inactive
Potency [5]: inactive
Potency [6]: inactive

NCC(=O)CCC(=O)O
Potency [1]: inactive
Potency [2]: inactive
Potency [3]: inactive
Potency [4]: inactive
Potency [5]: inactive
max activation [7]: -1.79%
Potency [8]: inactive
Potency [9]: inactive
Potency [6]: inactive

C/C=C(/C(=C/C)c1ccc(OC(C)=O)cc1)c1ccc(OC(C)=O)cc1
Potency [1]: inactive
Potency [2]: inactive
Potency [3]: inactive
Potency [4]: inactive
Potency [5]: inactive
Potency [6]: inactive

CCCCCCCCCCO[C@@H]1O[C@H](CO)[C@@H](O)[C@H](O)[C@H]1O
Potency [1]: inactive
Potency [2]: inactive
Potency [3]: inactive
Potency [4]: inactive
Potency [6]: inactive

CC(C)(CO)[N+](=O)[O-]
Potency [1]: inactive
Potency [2]: inactive
Potency [3]: inactive
Potency [4]: inactive
Potency [5]: inactive
Potency [6]: inactive

CCCCNc1ccc(C(=O)OCCOCCOCCOCCOCCOCCOCCOCCOCCOC)cc1
Potency [1]: inactive
Potency [2]: inactive
Potency [3]: inactive
Potency [4]: inactive
Potency [5]: inactive
max activation [7]: -3.41%
Potency [8]: inactive
Potency [9]: inactive
Potency [6]: inactive

C[Si](C)(CCCN)O[Si](C)(C)CCCN
Potency [1]: inactive
Potency [2]: inactive
Potency [3]: inactive
Potency [4]: inactive
Potency [5]: inactive
Potency [6]: 22.4 µM (active)

Cc1cc(N)c2cc(NC(=O)Nc3ccc4nc(C)cc(N)c4c3)ccc2n1
Potency [1]: inactive
Potency [2]: inactive
Potency [3]: inactive
Potency [4]: inactive

CO[C@@H]1[C@H](OC(=O)/C=C/C=C/C=C/C=C/C(=O)O)CC[C@]2(CO2)[C@H]1[C@@]1(C)O[C@@H]1CC=C(C)C
Potency [1]: inactive
Potency [2]: inactive
Potency [3]: inactive
Potency [4]: inactive
Potency [5]: 15.4 µM (active)
max activation [7]: 0.0882%
Potency [8]: inactive
Potency [9]: inactive

— PubChem BioAssay (Tox21)
